Results published in PubChem BioAssay (NCATS).
Results filed as inconclusive are left out. Where a call stands in place of a potency, no number is given. The source made the active and inactive calls. Calls follow the shape of the dose curve; as a rule, active = well fitted inhibition curve with a large enough effect; inconclusive = small, poorly fitted or top-dose-only effect; inactive = flat fitted curve, though single readings scatter.

Each compound was assayed against Luciferin 4-monooxygenase (Photinus pyralis) (UniProt P08659) (assay: Biochemical firefly luciferase enzyme assay for NPC (AID 624030;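 also: purified P. pyralis luciferase at 10 nM with luciferin and ATP substrate; nearly all actives have a fitted effect of over 70% in size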)). Conditions: purified P. pyralis luciferase, luminescence, 5 min; series mostly up to 58.6 µM.
Method in brief: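 Purified P. pyralis luciferase at 10 nM in 50 mM Tris Acetate (final), luminescence read within 5 minutes of enzyme addition to compounds. Activity normalised to PTC124 versus DMSO; concentration-response curves classed by r2, magnitude and activity.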

Sequence of Luciferin 4-monooxygenase (Photinus pyralis) (P08659 whole entry, looked up): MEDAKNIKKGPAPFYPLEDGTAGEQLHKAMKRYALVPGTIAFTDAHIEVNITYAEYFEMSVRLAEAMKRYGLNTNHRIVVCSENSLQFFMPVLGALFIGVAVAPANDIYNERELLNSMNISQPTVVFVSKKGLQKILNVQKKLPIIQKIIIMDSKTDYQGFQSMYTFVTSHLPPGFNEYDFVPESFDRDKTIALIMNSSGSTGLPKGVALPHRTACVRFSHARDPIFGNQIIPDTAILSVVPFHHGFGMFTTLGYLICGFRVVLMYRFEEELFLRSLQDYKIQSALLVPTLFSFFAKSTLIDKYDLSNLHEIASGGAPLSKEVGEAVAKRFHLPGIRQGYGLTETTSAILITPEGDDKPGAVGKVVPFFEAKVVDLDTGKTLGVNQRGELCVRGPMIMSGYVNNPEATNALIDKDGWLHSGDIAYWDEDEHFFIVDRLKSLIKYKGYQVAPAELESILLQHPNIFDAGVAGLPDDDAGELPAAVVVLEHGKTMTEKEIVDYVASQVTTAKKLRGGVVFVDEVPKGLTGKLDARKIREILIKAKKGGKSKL

| Compound | Potency |
| --- | --- |
| CC1=C(C(=O)OC(C)C)C(c2cccc([N+](=O)[O-])c2)C(C(=O)OC2CN(C(c3ccccc3)c3ccccc3)C2)=C(N)N1 (stereo not drawn) | inactive |
| Cc1cc(N)c2cc(NC(=O)Nc3ccc4nc(C)cc(N)c4c3)ccc2n1 | inactive |
| CCN(CC)CCOc1ccc(C(O)(Cc2ccc(Cl)cc2)c2ccc(C)cc2)cc1 (stereo not drawn) | inactive |
